According to the supplement of paper PMC3334620:
Over roughly 33,000 sequences, “E-score (-0.5 to 0.5)” has its median near -0.011; the highest 2% begin near 0.28. Shown is part of a subset that was picked to be rich in the highest values.

These sequences were tested against T1, Gcr1 (UniProt P07261) (assay: PBM E-score (8-mer binding enrichment) (E-score (-0.5 to 0.5)); higher = stronger / more preferred TF binding). Settings: protein concentration: 100 nM; construct: GST-full length.
T1 sequence: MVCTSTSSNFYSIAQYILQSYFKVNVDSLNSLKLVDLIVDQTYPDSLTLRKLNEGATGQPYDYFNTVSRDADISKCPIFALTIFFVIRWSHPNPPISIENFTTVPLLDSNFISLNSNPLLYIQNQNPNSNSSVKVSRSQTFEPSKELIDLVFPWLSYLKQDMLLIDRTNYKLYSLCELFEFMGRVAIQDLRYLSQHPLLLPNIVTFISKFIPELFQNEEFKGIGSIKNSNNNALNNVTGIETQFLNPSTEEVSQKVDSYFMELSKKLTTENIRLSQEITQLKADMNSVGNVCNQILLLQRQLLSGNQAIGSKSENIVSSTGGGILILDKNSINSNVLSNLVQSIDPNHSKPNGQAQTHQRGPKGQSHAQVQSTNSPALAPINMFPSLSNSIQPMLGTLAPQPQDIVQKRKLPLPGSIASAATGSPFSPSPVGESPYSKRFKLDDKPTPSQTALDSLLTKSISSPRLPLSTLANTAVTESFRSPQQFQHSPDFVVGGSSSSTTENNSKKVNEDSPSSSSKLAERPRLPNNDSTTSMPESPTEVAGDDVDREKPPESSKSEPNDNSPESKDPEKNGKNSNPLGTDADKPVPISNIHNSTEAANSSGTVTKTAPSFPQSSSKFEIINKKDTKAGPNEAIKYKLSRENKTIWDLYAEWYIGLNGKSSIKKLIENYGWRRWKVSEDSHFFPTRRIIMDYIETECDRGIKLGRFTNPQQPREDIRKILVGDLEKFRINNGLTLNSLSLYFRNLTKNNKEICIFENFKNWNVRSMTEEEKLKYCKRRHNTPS
In short: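 GST-tagged yeast TFs (full-length or DNA-binding domain) were made by PURExpress in vitro transcription/translation and applied at about 100-200 nM to universal all-10-mer Agilent arrays. The arrays were made double-stranded by primer extension, on fresh or once-stripped slides. Bound protein was detected with fluorescent anti-GST, and scans were normalised with masliner. Each ungapped eight-base word, pooled with its reverse complement, received an E-score (modified Wilcoxon-Mann-Whitney statistic) from the Universal PBM Analysis Suite.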

Row | Sequence | PBM E-score
1 | CTTCAGGA | 0.268
2 | CGGGTCTA | 0.0247
3 | AGGAAGCA | 0.13
4 | AAGAAGAT | 0.338
5 | GCGCGCCA | 0.0132
6 | CCGGCATA | 0.0787
7 | GCGAAGCC | 0.1
8 | GGAACGGA | -0.0468
9 | ATTCCGGA | 0.197
10 | CCACTTCG | 0.0958
11 | ATGGCTTA | 0.0216
12 | ACTACCCA | -0.135
13 | ACTTCCAT | 0.145
14 | CGGGAACC | 0.289
15 | AACCTGTA | 0.211
16 | ATTTTGGA | 0.282
17 | CCCCTGTA | 0.284
18 | AGGGTGCA | -0.0715
19 | TAAGCCGA | -0.177
20 | TATGAAGA | 0.0942
21 | AAATTTGG | 0.301
22 | ATCAGCGG | 0.00888
23 | CTGGCATC | 0.304
24 | ATAGCATC | 0.0848
25 | CCCACAAA | 0.305
26 | CGGGACCC | 0.306

Row | Sequence | PBM E-score
27 | GCGGCCCC | 0.19
28 | ATCAGATA | -0.111
29 | ATTACTGC | -0.0604
30 | CTGGAACA | -0.0357
31 | TGGCTGAA | 0.0392
32 | GAAGCAGC | 0.24
33 | AAGGAACG | -0.0671
34 | ACCACTAA | 0.285
35 | CTGCCGAA | -0.0682
36 | GTTAAAAC | -0.0162
37 | CTGTGGCA | 0.0358
38 | GGGCGCTA | 0.32
39 | CTCCACTA | 0.215
40 | ACCCGGCA | 0.125
41 | ATTATGGA | 0.161
42 | CCAGAAAA | 0.335
43 | ATAGTGAA | -0.116
44 | ATAGCACC | 0.159
45 | ACGGTAGA | 0.138
46 | GCCTTCTA | 0.131
47 | CTCGGTAA | -0.22
48 | AACCATCG | -0.148
49 | ACTGGAAC | 0.301
50 | GAACGACC | -0.165
51 | ACTGTGCT | -0.231
52 | AAGACTCC | 0.0934

Row | Sequence | PBM E-score
53 | ATTTCGGC | 0.141
54 | ATTCCAAC | 0.221
55 | ACGAAGCC | 0.428
56 | AGTTTTAT | 0.112
57 | GGAGCGGA | 0.187
58 | CCTATAGC | -0.0383
59 | CGCCTGTC | -0.105
60 | GACTTTCA | 0.0748
61 | GAGATTCC | 0.363
62 | AATAAGAG | 0.0844
63 | CGATTCCC | 0.0331
64 | AATACAAC | 0.0962
65 | CGCTAGTC | -0.153
66 | CCCCTCAC | -0.0282
67 | GGGGTCCA | 0.0846
68 | GAGTCCCC | -0.0421
69 | AAACCCGG | 0.0332
70 | GGTAAAAC | -0.056
71 | ACGTTCTC | -0.172
72 | AAAGCCGC | 0.0398
73 | CGGGCGCC | 0.421
74 | CCGCACAC | -0.0537
75 | AAAGGAAC | 0.219
76 | ACACAAGG | -0.0735
77 | AAGGCTGC | 0.302
78 | GGTAGATA | 0.00026

Row | Sequence | PBM E-score
79 | GGCTGCAA | 0.128
80 | AATACCGA | 0.0609
81 | ATGGCATC | 0.175
82 | AGACCGAA | -0.18
83 | CACCATAC | 0.0726
84 | AGGGCGCC | 0.399
85 | ATAATTAC | 0.0678
86 | AAGACGCT | 0.218
87 | GCGCTTCA | -0.0425
88 | GCAGAGTA | -0.0213
89 | AGACGCTA | 0.293
90 | CAGATTCA | -0.0169
91 | AAAAAAGT | 0.135
92 | AGCACCCA | 0.351
93 | GAAGTCAC | 0.00882
94 | CTACGCAG | 0.0122
95 | ATCCACGA | 0.0269
96 | CATACGCA | 0.0448
97 | CACGAAGA | -0.098
98 | ACCCGCTC | -0.0223
99 | CACCGGTC | -0.271
100 | GATGCGCA | 0.134
101 | GCGTCCAA | 0.372
102 | CGGATGCA | 0.0929
103 | AACATCGC | -0.031
104 | CCTCCTGC | -0.0964

Row | Sequence | PBM E-score
105 | ACGTCTCC | 0.101
106 | ATCATCCG | -0.191
107 | CGGGATGC | 0.332
108 | GACGCCTC | 0.282
109 | ACACTGAG | -0.126
110 | CAAAGGAC | -0.127
111 | CGTGGAAG | 0.0771
112 | GTCCTGTA | 0.168
113 | GCGAATTA | -0.00089
114 | GCGCATAC | 0.0321
115 | ATAATTAT | 0.297
116 | GGTGCTGA | 0.335
117 | ACTTCCAG | 0.377
118 | AGTAGACG | 0.302
119 | GCCCTGTA | 0.0785
120 | CGGTGCCC | 0.231
121 | AGATGCCC | 0.108
122 | GGGACCTA | 0.0741
123 | CCCAACGG | -0.0188
124 | GGACGTCA | -0.115
125 | CAGATACA | 0.0958
126 | CGGTAGCA | -0.0732
127 | AGACGCCT | 0.327
128 | AATAGGAA | 0.352
129 | GAGTGATA | -0.122
130 | ATAGTGGA | 0.376

Row | Sequence | PBM E-score
131 | TAAGATCA | 0.157
132 | ATGAACAC | 0.0906
133 | CCCGGTCC | -0.0935
134 | ACCGGAAG | 0.303
135 | AGCTGCCG | 0.289
136 | AATGGAAG | 0.27
137 | CAAGAATA | 0.19
138 | GCCTACTA | 0.00583
139 | GCGTCTAA | 0.357
140 | CCCTTGCA | -0.097
141 | CTCGCGCC | -0.166
142 | CGGGCTGA | -0.241
143 | GGATTGAC | -0.0943
144 | ACCTTCCC | -0.00014
145 | ATGTGCCG | -0.205
146 | CGGCTGGA | 0.0497
147 | ACGTCCTA | 0.0954
148 | AATTTACT | 0.155
149 | CACTTCTA | 0.00557
150 | CTGGTCGA | -0.3
151 | GCGGACTA | -0.12
152 | AATAGAGT | 0.0735
153 | CGGACGCA | 0.0459
154 | AATAAGAA | 0.328
155 | AGGCATCA | -0.162
156 | GGGATCCA | 0.347

Row | Sequence | PBM E-score
157 | CTCCACTC | 0.022
158 | AGGCGCCA | 0.268
159 | CGGAAGCA | 0.0914
160 | GGCACTCA | -0.189
161 | CTTATAAA | 0.291
162 | AGGGTGCG | 0.0402
163 | CACTTCCA | 0.312
164 | CGGAAGGC | 0.00052
165 | GGGAGTGA | -0.0739
166 | ACTGTAGA | -0.079
167 | TATGCTAA | -0.0329
168 | CCCACTAC | 0.187
169 | AGAATACG | 0.182
170 | CCTTGATA | -0.0119
171 | AAGGAAGA | -0.00011
172 | CGGTTCCA | 0.189
173 | CGGGCTTA | 0.00411
174 | GGCTTCAC | -0.14
175 | AGCTTCCG | 0.433
176 | GCAGCCAA | 0.395
177 | TGGAGCCA | 0.205
